Screening results as filed in PubChem BioAssay.
HT1080 IDH1KD tx: toxicity to HT-1080 IDH1 knockdown cells (counter line); HT-1080 IDH1 knockdown viability, ATP luminescence, 48 h; Potency, µM (series often up to 46.1 µM), actives largely listed as cytotoxic; 2% of 360,000 active
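Assay cells: HT-1080 with IDH1 knockdown, 750 per well, RPMI/5% FBS. Exposure: 48 h at 37 °C following 2 h pre-incubation. Read: CellTiter-Glo luminescence; fitted concentration-response, curve class assigned.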
HT1080NT lethal: kills 2HG-producing HT-1080-NT fibrosarcoma cells. HT-1080-NT fibrosarcoma viability, CellTiter-Glo ATP luminescence, 48 h. Potency, µM (doses to about 46.1 µM), hits mostly cytotoxic. 1.6% of 360,000 active. AID 686970;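 further: NT is the 2HG producing partner of a matched IDH1 knockdown line; nearly all actives have a fitted effect of over 55% in size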
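Read-out is CellTiter-Glo luminescence after 10 minutes at room temperature, following 48 hours' compound treatment of HT-1080-NT cells (750 cells/well, RPMI, 5% FBS, 37 degrees C).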
DT40 TDP1 CPT: DT40-hTDP1 cell growth loss with CPT; chicken DT40 Tdp1-/-;hTDP1 cells + 20 nM CPT, ATP luminescence, 48 h; Potency, µM (titrated, usually from 46.2 µM), most hits filed as inhibitors; 12% of 420,000 active; further: nearly all actives have a fitted effect of over 55% in size
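Chicken DT40 Tdp1-/- cells stably complemented with human TDP1 were seeded at 400 cells/well in medium containing 20 nM camptothecin, exposed to pin-transferred compounds, and grown at 37 °C for at least 48 hr. Viability was read as ATP luminescence.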
DT40 TDP1 no CPT: qHTS for Inhibitors of human tyrosyl-DNA phosphodiesterase 1 (TDP1): qHTS in cells in absence of CPT. 15% of 420,000 active. DT40 Tdp1-/- hTDP1 cells, no CPT, ATP luminescence, 48 h. Potency, µM (doses to about 46.2 µM), hits mostly inhibitors; further: nearly all actives have a fitted effect of over 55% in size
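DT40 Tdp1-/-;hTDP1 cells, no CPT (DMSO vehicle only), 400 cells/well; compounds pin-transferred; ≥48 hr, 37 °C; CellTiter-Glo 30 min RT dark, luminescence read.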
KB-V1 cytotox: KB-V1 MDR subline cytotoxicity | 3.4% of 400,000 active | Potency, µM (doses to about 46.1 µM), most hits filed as cytotoxic | AID 1347076 | KB-V1 MDR cells viability, CellTiter-Glo, 72 h; further: nearly all actives have a fitted effect of over 60% in size
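KB-V1 cells (P-gp-expressing MDR subline of KB-3-1) in phenol-red-free DMEM with 10% FBS were exposed to library compounds over a concentration series for 72 h at 37 degrees C. Viability read by CellTiter-Glo luminescence; concentration-effect curves fitted after normalization.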
KB-3-1 tox: KB-3-1 parental cell cytotoxicity; KB-3-1 viability, CellTiter-Glo ATP luminescence, 72 h; Potency, µM (titrated, usually from 46.1 µM), actives largely listed as cytotoxic; 1.4% of 400,000 active; further: nearly all actives have a fitted effect of over 60% in size
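Cytotoxicity measured as CellTiter-Glo luminescence after 72 h at 37 C. Compound titrations were pinned onto drug-naive KB-3-1 parental adenocarcinoma cells grown in DMEM with 10% FBS, and normalized data fitted to concentration-response curves.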
Large screens that a line does not name were inactive. Compounds with a hit are over-represented: about 19% of the library has one in this group of screens. The call rests on the fitted dose curve; in most records, active means well fitted curve in the direction sought with a large enough effect; inconclusive means small, poorly fitted or top-dose-only effect, or another doubt; inactive means no such curve, though single readings can be large; an effect the other way counts as inactive or inconclusive.

COC(=O)C1=C(C(=O)OC)C2c3ccccc3C1c1ccccc12	DT40 TDP1 CPT inconclusive, DT40 TDP1 no CPT inconclusive, KB-V1 cytotox 15µM
CC(C)Nc1nc(NC(C)C)nc(N(C#N)CCOc2ccc(Cl)cc2Cl)n1	HT1080 IDH1KD tx inconclusive, HT1080NT lethal inconclusive, DT40 TDP1 CPT 18µM, DT40 TDP1 no CPT inconclusive, KB-V1 cytotox inconclusive
CCOC(=O)C(NC(=O)CC)(Nc1ccc(C(O)(C(=O)OCC)C(F)(F)F)cc1C)C(F)(F)F (stereo unspecified)	none
CC(C)c1ccc(NC(=O)CCNC(=O)N2C[C@H]3C[C@@H](C2)c2cccc(=O)n2C3)cc1	none
O=C1N[C@@H](Cc2ccccc2)C(=O)N2[C@H]1C[C@H]1c3ccccc3N(OOSc3ccccc3)[C@H]12	DT40 TDP1 CPT 20.6µM, DT40 TDP1 no CPT 16.4µM
CN(C)CCn1cnc2ccccc21	none
CCCS(=O)(=O)NC(=O)C1(C)CCCN(C(=O)c2ccccc2OC)C1 (stereo unspecified)	HT1080NT lethal inconclusive
CCOC(=O)CNC(=O)CNC(=O)c1nn(-c2ccc(OC)c(Cl)c2)c(=O)c2ccccc12	DT40 TDP1 CPT inconclusive, KB-3-1 tox inconclusive
O=C(Nc1ccc2nc(SCC(=O)N3CCCc4ccccc43)sc2c1)c1ccccc1F	DT40 TDP1 CPT 5.8µM, DT40 TDP1 no CPT 5.17µM (no result: HT1080 IDH1KD tx, HT1080NT lethal, KB-V1 cytotox, KB-3-1 tox)
Cc1ccc(-c2csc3ncnc(OCC(=O)NC(=O)NCc4ccco4)c23)cc1	HT1080 IDH1KD tx inconclusive, HT1080NT lethal inconclusive, DT40 TDP1 CPT inconclusive, DT40 TDP1 no CPT inconclusive
CC=C(C)C1(CCC)C(=O)NC(=S)NC1=O	none
CNC(=O)N(C)c1ccc(C(O)(C(=O)OC)C(F)(F)F)cc1 (stereo unspecified)	KB-V1 cytotox inconclusive
O=C(NN=Cc1ccc(N(CCCl)CCCl)cc1)C(=O)c1c[nH]c2ccccc12	HT1080 IDH1KD tx inconclusive, DT40 TDP1 CPT 20.6µM, DT40 TDP1 no CPT 14.6µM, KB-3-1 tox inconclusive
COc1ccc(S(=O)(=O)N(C)C[C@H]2OCCCC[C@@H](C)Oc3ccc(N(C)C)cc3C(=O)N([C@H](C)CO)C[C@@H]2C)cc1	DT40 TDP1 CPT inconclusive, DT40 TDP1 no CPT 23.1µM
O=[N+]([O-])c1ccc2nc(N3CCNCC3)ccc2c1	HT1080 IDH1KD tx inconclusive, HT1080NT lethal inconclusive, DT40 TDP1 CPT inconclusive, DT40 TDP1 no CPT 20.6µM
COC(=O)c1ccc(N2CCN(C)CC2)c([N+](=O)[O-])c1	none
CCOC(=O)C1CCCN(c2ccc([N+](=O)[O-])c3nonc23)C1 (stereo unspecified)	DT40 TDP1 CPT inconclusive, DT40 TDP1 no CPT inconclusive
C[C@H]1CN([C@@H](C)CO)C(=O)CCCn2nncc2CO[C@@H]1CN(C)C(=O)Oc1ccccc1	none
CC(C)(C)c1ccc(C(=O)Nc2ccc(Cl)cc2C(=O)c2ccccc2)cc1	none (no result: HT1080 IDH1KD tx, HT1080NT lethal, KB-V1 cytotox, KB-3-1 tox)
C[C@@H]1CN([C@H](C)CO)S(=O)(=O)c2ccc(C#Cc3cccc(F)c3)cc2O[C@@H]1CN(C)C(=O)CN1CCOCC1	DT40 TDP1 CPT inconclusive, DT40 TDP1 no CPT 18.4µM
O=P(Oc1ccccc1)(N1CCOCC1)N1CCOCC1	none
CC(=O)NCC(N)C(=O)c1ccc(Cl)c(Cl)c1 (stereo unspecified)	HT1080NT lethal inconclusive, DT40 TDP1 CPT inconclusive, DT40 TDP1 no CPT inconclusive (no result: KB-V1 cytotox, KB-3-1 tox)
Cc1ccc(CNCc2c(C(=O)O)n(Cc3ccccc3C)c3cc(C)ccc23)cc1	DT40 TDP1 CPT inconclusive, DT40 TDP1 no CPT 7.31µM, KB-3-1 tox inconclusive (no result: HT1080 IDH1KD tx, HT1080NT lethal)
COc1nc(N)nc2c1ncn2[C@@H]1O[C@H](CO)[C@@H](O)[C@@H]1O	DT40 TDP1 CPT inconclusive (no result: HT1080 IDH1KD tx, HT1080NT lethal, KB-V1 cytotox, KB-3-1 tox)
O=C(CN1CCCC2CCCCC21)c1ccc(I)cc1 (stereo unspecified)	none (no result: HT1080 IDH1KD tx, HT1080NT lethal)
C[C@]12CCC3C(CC[C@H]4C[C@@H](O)CC[C@]34C)C1=CC[C@@H]2O (stereo partly specified)	DT40 TDP1 no CPT inconclusive, KB-V1 cytotox inconclusive
C/C(=N\N1CCCCCC1)c1c(O)n(C2CCCCC2)c(=O)[nH]c1=O	HT1080NT lethal inconclusive, DT40 TDP1 no CPT inconclusive
CN(c1ccccc1)P(=O)(N1CC1)N1CC1	DT40 TDP1 CPT 2.59µM, DT40 TDP1 no CPT 4.11µM
C=C1C/C(=C/C)C(=O)O[C@@H]2CCN3CC=C(COC(=O)[C@]1(C)O)[C@@H]23	none (no result: HT1080 IDH1KD tx, HT1080NT lethal, KB-V1 cytotox, KB-3-1 tox)
Cc1ccc2c(c1)C=CC(C#N)N2C(=O)Oc1ccccc1 (stereo unspecified)	DT40 TDP1 CPT 18µM, DT40 TDP1 no CPT 16µM
O=C(c1cc2c(s1)CCCC2)N1CCC2(CC1)OCCO2	DT40 TDP1 no CPT inconclusive
CCC1(C)CC(C(N)=S)CCO1 (stereo unspecified)	DT40 TDP1 CPT 18.4µM, DT40 TDP1 no CPT 20.6µM
COC1=C(OC)[C@]23CCc4ccc(OC)c(OC)c4[C@]2(CCN3C)CC1=O	none
Brc1ccc(C2N3CCCN23)cc1 (stereo unspecified)	none
Cc1ccc(S(=O)(=O)N(C)C[C@H]2Oc3cc(Br)ccc3S(=O)(=O)N([C@H](C)CO)C[C@@H]2C)cc1	KB-V1 cytotox inconclusive
NC(=O)c1ncn([C@@H]2O[C@H](CO)[C@@H](O)[C@H]2O)n1	DT40 TDP1 CPT 1.46µM, DT40 TDP1 no CPT 1.03µM (no result: HT1080 IDH1KD tx, HT1080NT lethal)
COC(=O)C(O)(c1ccc(NC(=S)NC(=O)c2ccc(Cl)cc2Cl)c(C)c1)C(F)(F)F (stereo unspecified)	HT1080 IDH1KD tx inconclusive, HT1080NT lethal inconclusive, DT40 TDP1 CPT inconclusive, DT40 TDP1 no CPT 20.6µM, KB-V1 cytotox inconclusive, KB-3-1 tox inconclusive
